PubChem BioAssay (NCATS)
Where “and” joins values, the source holds several entries; their conditions need not be identical. Equal values may be shown once. Results filed as inconclusive are left out. Calls of active or inactive are those of the source. Calls come from the whole dose curve; as a rule, active = well fitted inhibition curve with a large enough effect; inconclusive = small, poorly fitted or top-dose-only effect; inactive = flat fitted curve, though single readings scatter.

Tests used:
CRL-7250 = normal cell line; experiment: Cytotoxic Profiling of Annotated Libraries Using Quantitative High-Throughput Screening (AID 1296008); details: Five cell lines viability, CellTiter-Glo ATP luminescence, 48-72 h; max response: active compounds read low; note: potency is the fitted concentration of half-maximal effect; for max response: % is set by controls: 0 for no effect and ±100 for the full control effect
In short: (§1)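 Compounds were pin-transferred onto cells and incubated 48 or 72 hr at 37 degree Celsius, 95% humidity. CellTiter-Glo was added, plates sat 10 min at room temperature, then ATP-coupled luminescence was imaged as the viability read-out.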

HEK293 = experiment: as above; details: Five cell lines viability, CellTiter-Glo ATP luminescence, 48-72 h; max response: active compounds read low
In short: as §1

HaCat = experiment: as above; details: Five cell lines viability, CellTiter-Glo ATP luminescence, 48-72 h; max response: active compounds read low
In short: as §1

KB-3-1 = experiment: as above; details: Five cell lines viability, CellTiter-Glo ATP luminescence, 48-72 h; max response: active compounds read low
In short: as §1

NIH3T3 = experiment: as above; details: Five cell lines viability, CellTiter-Glo ATP luminescence, 48-72 h; max response: active compounds read low
In short: as §1

HB3 = experiment: qHTS profiling for inhibitors of Plasmodium falciparum proliferation (AID 504749);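 note: 0% = DMSO vehicle and full inhibition = artemisinin control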; details: P. falciparum in erythrocytes, SYBR Green DNA, 72 h; series mostly up to 28.7 µM
In short: (§2)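 P. falciparum-infected erythrocytes (0.3% parasitemia, 2.5% hematocrit final) were exposed to compounds for 72 h at 37 C in 5% CO2, then lysed with SYBR Green buffer overnight at room temperature; parasite DNA fluorescence was normalized to artemisinin and DMSO controls.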

ICS = experiment: as above; details: P. falciparum in erythrocytes, SYBR Green DNA, 72 h; series mostly up to 28.7 µM
In short: as §2

JCK = experiment: as above; details: P. falciparum in erythrocytes, SYBR Green DNA, 72 h; series mostly up to 28.7 µM
In short: as §2

N140 = experiment: as above; details: P. falciparum in erythrocytes, SYBR Green DNA, 72 h; series mostly up to 28.7 µM
In short: as §2

P93_24 = experiment: as above; details: P. falciparum in erythrocytes, SYBR Green DNA, 72 h; series mostly up to 28.7 µM
In short: as §2

P94_40 = experiment: as above; details: P. falciparum in erythrocytes, SYBR Green DNA, 72 h; series mostly up to 28.7 µM
In short: as §2

PAD = experiment: as above; details: P. falciparum in erythrocytes, SYBR Green DNA, 72 h; series mostly up to 28.7 µM
In short: as §2

PC15 = experiment: as above; details: P. falciparum in erythrocytes, SYBR Green DNA, 72 h; series mostly up to 28.7 µM
In short: as §2

PC26 = experiment: as above; details: P. falciparum in erythrocytes, SYBR Green DNA, 72 h; series mostly up to 28.7 µM
In short: as §2

PC49 = experiment: as above; details: P. falciparum in erythrocytes, SYBR Green DNA, 72 h; series mostly up to 28.7 µM
In short: as §2

SC27B = experiment: as above; details: P. falciparum in erythrocytes, SYBR Green DNA, 72 h; series mostly up to 28.7 µM
In short: as §2

TAB109 = experiment: as above; details: P. falciparum in erythrocytes, SYBR Green DNA, 72 h; series mostly up to 28.7 µM
In short: as §2

TAB113 = experiment: as above; details: P. falciparum in erythrocytes, SYBR Green DNA, 72 h; series mostly up to 28.7 µM
In short: as §2

TAB165 = experiment: as above; details: P. falciparum in erythrocytes, SYBR Green DNA, 72 h; series mostly up to 28.7 µM
In short: as §2

W2 = experiment: as above; details: P. falciparum in erythrocytes, SYBR Green DNA, 72 h; series mostly up to 28.7 µM
In short: as §2
Note: nearly all actives have a fitted effect of over 60% in size.

N#CNC(=NCCCCCCOc1ccc(Cl)cc1)Nc1ccncc1
inactive: max response (CRL-7250) -103% | max response (HEK293) -111%
active: Potency (HaCat) 20.9 nM | Potency (KB-3-1) 3.7 nM | Potency (NIH3T3) 296 nM

CC(=O)C1=C(O)C=C2Oc3c(C(C)=O)c(O)c(C)c(O)c3C2(C)C1=O (centres undefined)
inactive: outcome (CRL-7250) | outcome (HEK293) | outcome (HaCat) | outcome (KB-3-1) | outcome (NIH3T3)

C[C@]12C=CC(=O)N[C@@H]1CC[C@H]1[C@H]3CC[C@@H](C(=O)Nc4cc(C(F)(F)F)ccc4C(F)(F)F)[C@@]3(C)CC[C@@H]12
inactive: max response (CRL-7250) -6.18% | max response (HEK293) -11% | outcome (HaCat) | max response (KB-3-1) -3.32% | outcome (NIH3T3)

O=C(CN1C(=O)C2(CCCC2)NC[C@H]1c1cc(F)cc(F)c1)Nc1ccc2c(c1)C[C@@]1(C2)C(=O)Nc2ncccc21
inactive: outcome (CRL-7250) | outcome (HEK293) | max response (HaCat) 3.79% | max response (KB-3-1) 2.38% | max response (NIH3T3) -4.62%

CC(Cc1ccc(O)c(O)c1)(NN)C(=O)O (centres undefined)
inactive: outcome (CRL-7250) | max response (HEK293) -17.2% | max response (HaCat) -11% | max response (KB-3-1) -1.08% | max response (NIH3T3) -2.89%

O=c1ccn([C@@H]2O[C@H](CO)[C@H](O)[C@@H]2F)c(=O)[nH]1
inactive: max response (CRL-7250) -4.58% | max response (HEK293) -5.58% | max response (HaCat) 4.18% | max response (KB-3-1) 5.55% | max response (NIH3T3) 2.94%

Cc1coc2c1C(=O)C(=O)c1c-2ccc2c(C)cccc12
inactive: max response (CRL-7250) -23.2% | max response (HEK293) -8.46% | outcome (HaCat) | outcome (KB-3-1) | max response (NIH3T3) -4.31% and -4.38%

CC(=O)N[C@H]1[C@@H]([C@H](O)[C@H](O)CO)OC(C(=O)O)=C[C@@H]1N=C(N)N
inactive: max response (CRL-7250) -3% | max response (HEK293) 2.95% | max response (HaCat) -9.9% | outcome (KB-3-1) | max response (NIH3T3) 3.71%

CCN(CC)Cc1ccc2cc(COC(=O)Nc3ccc(C(=O)NO)cc3)ccc2c1
active: Potency (CRL-7250) 7430 nM | Potency (HEK293) 418 nM | Potency (HaCat) 1300 nM | Potency (KB-3-1) 1160 nM | Potency (NIH3T3) 2310 nM

Nc1ccn(C2CO[C@H](CO)O2)c(=O)n1 (some centres undefined)
inactive: max response (CRL-7250) -10.6% | max response (HEK293) -12.3% | max response (HaCat) 1.07% | max response (KB-3-1) 6.69% | max response (NIH3T3) -8.89%

C[C@H]1O[C@H](O[C@H]2[C@H](O)[C@@H](O)[C@@H](O[C@H]3[C@H](O)[C@@H](O)C(O)O[C@H]3CO)O[C@H]2CO)[C@H](O)[C@@H](O)[C@H]1N[C@H]1C=C(CO)[C@@H](O)[C@H](O)[C@@H]1O (some centres undefined)
active: Potency (HEK293) 9350 nM
inactive: max response (CRL-7250) 1.59% | max response (HaCat) -16.9% | max response (KB-3-1) 4.29% | max response (NIH3T3) -1.18%

NC[C@H]1O[C@H](O[C@H]2[C@@H](O)[C@@H](O[C@H]3O[C@H](CO)[C@@H](O)[C@H](N)[C@@H]3O)[C@H](N)C[C@@H]2N)[C@H](N)C[C@H]1O
inactive: max response (CRL-7250) -1.47% | max response (HEK293) 0.89% | outcome (HaCat) | max response (KB-3-1) 1.19% | max response (NIH3T3) -1.89%

COC(=O)C=CC(=O)OC
inactive: max response (CRL-7250) -5.16% | outcome (HEK293) | outcome (HaCat) | max response (KB-3-1) 7.81% | max response (NIH3T3) -0.0603%

NC(=O)c1cccc(-c2cccc(OC(=O)NC3CCCCC3)c2)c1
inactive: outcome (CRL-7250) | max response (HEK293) -9.31% | outcome (HaCat) | max response (KB-3-1) 6.26% | outcome (NIH3T3)

C[C@H](CCC(=O)O)[C@H]1CC[C@H]2[C@@H]3[C@H](O)C[C@@H]4C[C@H](O)CC[C@]4(C)[C@@H]3CC[C@]12C
inactive: max response (CRL-7250) 2.36% | max response (HEK293) -7.11% | outcome (HaCat) | max response (KB-3-1) 1.89% | outcome (NIH3T3)

CCOC(=O)C=C[C@H](C[C@@H]1CCNC1=O)NC(=O)[C@@H](CC(=O)[C@@H](NC(=O)c1cc(C)on1)C(C)C)Cc1ccc(F)cc1
inactive: max response (CRL-7250) -2.35% | max response (HEK293) -0.69% | max response (HaCat) -7.58% | max response (KB-3-1) 4.76% | max response (NIH3T3) 0.598%

NC1=N[C@H]2[C@H](CS[C@H]2CCCCC(=O)O)N1
inactive: outcome (CRL-7250) | max response (HEK293) -4.7% | outcome (HaCat) | outcome (KB-3-1) | max response (NIH3T3) -0.4%

O=C(O)C=Cc1ccc(Cn2ccnc2)cc1
inactive: max response (CRL-7250) 3.43% | max response (HEK293) -2.77% | max response (HaCat) -0.523% | outcome (KB-3-1) | max response (NIH3T3) -0.597%

CC(Oc1ccc(O)cc1)(P(=O)(O)O)P(=O)(O)O
inactive: max response (CRL-7250) 3.19% | outcome (HEK293) | outcome (HaCat) | max response (KB-3-1) -8.06% | max response (NIH3T3) -5.52%

COc1ccc([C@@H]2CNC(=O)C2)cc1OC1CCCC1
inactive: Potency (HB3) | Potency (ICS) | Potency (JCK) | Potency (N140) | Potency (P93_24) | Potency (P94_40) | Potency (PAD) | Potency (PC15) | Potency (PC26) | Potency (PC49) | Potency (SC27B) | Potency (TAB109) | Potency (TAB113) | Potency (TAB165) | Potency (W2) | outcome (CRL-7250) | max response (HEK293) 2.8% | outcome (HaCat) | outcome (KB-3-1) | outcome (NIH3T3)

CC(=O)OCC(=O)[C@@]12N=C(C)O[C@H]1C[C@H]1[C@@H]3CCC4=CC(=O)C=C[C@]4(C)[C@@H]3[C@@H](O)C[C@@]12C
inactive: max response (CRL-7250) 0.387% | max response (HEK293) -6.3% | max response (HaCat) -2.39% | max response (KB-3-1) 7.6% | max response (NIH3T3) -3.36%

COc1cc(C(=O)NC2CCN(C)CC2)ccc1Nc1ncc2c(n1)N(C1CCCC1)CCC(=O)N2C(C)C
active: Potency (HEK293) 8330 nM | Potency (NIH3T3) 1320 nM
inactive: max response (CRL-7250) -17.1% | max response (HaCat) -42.1%
